# HSF1 inh – HSF1 inhibition | NIH3T3-HGL HSE-luciferase, MG132-induced, luminescence 8 h; active compounds read low | activity change, negative = inhibition, % at 7.5 µM (by protocol) | 0.77% of 300,000 active;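 active = more than half of replicate wells show activity change below -50%, luminescence cut by over half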;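 note: luciferase reports HSF-1 transcriptional activity via heat shock element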
# AHR activator – human AHR activation; P35869; AHR-responsive luciferase reporter cells, luminescence; activation, % at 5 µM; 2.5% of 320,000 active; AID 2796; in the data active = activation above about 47%
# Target sequence (P35869 whole entry, looked up): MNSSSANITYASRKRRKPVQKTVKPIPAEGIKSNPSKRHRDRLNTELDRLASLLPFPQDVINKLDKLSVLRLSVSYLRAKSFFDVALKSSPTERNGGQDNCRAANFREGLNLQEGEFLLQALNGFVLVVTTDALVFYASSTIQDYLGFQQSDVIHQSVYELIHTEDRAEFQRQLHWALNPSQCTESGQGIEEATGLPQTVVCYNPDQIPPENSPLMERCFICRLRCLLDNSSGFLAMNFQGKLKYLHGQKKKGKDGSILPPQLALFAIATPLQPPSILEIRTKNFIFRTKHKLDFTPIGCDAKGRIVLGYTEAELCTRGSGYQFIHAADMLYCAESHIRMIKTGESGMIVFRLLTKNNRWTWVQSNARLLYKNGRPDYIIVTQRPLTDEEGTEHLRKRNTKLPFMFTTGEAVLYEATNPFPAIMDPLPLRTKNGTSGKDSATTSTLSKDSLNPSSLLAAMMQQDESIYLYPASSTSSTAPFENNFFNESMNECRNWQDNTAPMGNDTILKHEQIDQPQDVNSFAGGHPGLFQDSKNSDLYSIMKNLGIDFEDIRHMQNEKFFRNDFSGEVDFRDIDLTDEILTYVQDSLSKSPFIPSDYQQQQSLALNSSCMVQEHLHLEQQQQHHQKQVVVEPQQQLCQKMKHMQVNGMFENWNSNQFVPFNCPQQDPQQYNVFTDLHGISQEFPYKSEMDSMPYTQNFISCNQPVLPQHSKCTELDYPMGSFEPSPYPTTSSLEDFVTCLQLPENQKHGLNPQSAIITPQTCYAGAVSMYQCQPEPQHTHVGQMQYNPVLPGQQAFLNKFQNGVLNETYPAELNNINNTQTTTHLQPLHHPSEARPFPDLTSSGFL
# FXN GAA850 act – increases GAA850 frataxin promoter reporter activity; 0.56% of 360,000 active; HEK293 lucGAA850 FXN promoter luciferase reporter, 24 h; percent of 10 µM SAHA response; activation, % at 6 µM; AID 540364;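 active = activation above the average of all compounds screened plus 3 SD, cutoff fixed separately per campaign, cut at about 7.5% in these data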
# HSF-1 act – increases HSF-1 driven luciferase reporter signal | NIH3T3-HGL HSF-1 luciferase reporter, MG132, 8 h; 100% = twice DMSO control signal | activation, % at 9 µM | 1.7% of 300,000 active;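 active = mean replicate activation of at least 50% with a set share of replicates each reaching 50%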
# Numbers stand for hits; n = inactive; u = inconclusive; x = no result shown. This is a sample that favours compounds with a hit; in the whole collection about 4.6% have one here.
SMILES,HSF1 inh,AHR activator,FXN GAA850 act,HSF-1 act
CC(C)C(=O)Nc1ccc(C(=O)NNC(=O)CCc2ccccc2)cc1,n,n,n,n
O=C1C(SCCO)=C(SCCO)C(=O)c2ccccc21,x,58,n,x
CCc1sc(C(=O)NC(C)C2CCCO2)cc1Br (configuration not stated),n,n,n,n
CCOc1ccc(Nc2nc3c(C)cccc3cc2C#N)cc1,n,50,n,n
O=C1Nc2ccc(S(=O)(=O)NCc3ccccn3)c3cccc1c23,n,x,n,n
Oc1cc2c(cc1CN1CCN(c3cccc(C(F)(F)F)c3)CC1)CCC2,n,n,n,n
CCc1ccc2[nH]c(=O)c(CN(Cc3ccc4c(c3)OCO4)Cc3nnnn3C3CCCC3)cc2c1,n,62,n,u
CC(=O)c1cc2c(cc1NC(=O)CSc1nc3ccccc3[nH]1)OCO2,n,n,x,n
Cc1cc(C)n(CCc2nc(-c3ccc(-c4ccccc4)cc3)cs2)n1,n,n,n,52
C(/CCc1ccccc1)=N\Nc1nc2ccccc2[nH]1,n,n,n,n
NNC(=O)CN1CCCc2ccccc21,n,71,n,n
COc1ccc(-c2noc(-c3cccs3)n2)cc1OC,n,n,n,n
CCOC(=O)C1=C(C)Nc2nc3ccccc3n2C1c1ccncc1 (configuration not stated),n,n,n,80
Cc1ccc(OCc2cc(C(=O)NCC(C)c3ccccc3)no2)cc1C (configuration not stated),n,n,n,n
CCOC(=O)c1c(-c2ccc(C)o2)csc1NC(=O)COC(=O)c1cccs1,n,n,n,n
Cc1ccc(-c2nc3ccccc3[nH]2)cc1NC(=O)c1ccc2c(c1)OCO2,n,n,n,88
Cc1ccc2[nH]c3c(N4CCOCC4)ncnc3c2c1,n,73.2,n,n
COc1ccc(S(=O)(=O)Nc2ccc3c(c2)n(C)c(=O)n3C)cc1F,n,n,n,n
N/C(=N\OC(=O)c1cccc(Cl)c1)c1cccnc1,n,75,n,n
O=C1CSC(=S)N1/N=C/c1cccc(C(F)(F)F)c1,n,n,n,68.3
COc1ccc(OCC(=O)N2CCN(c3cccc(Cl)c3)CC2)cc1,n,n,n,n
CCOC(=O)CNC(=O)Cn1cnc2c(nnn2-c2ccc(F)cc2)c1=O,n,n,n,n
Cc1ccc(S(=O)(=O)N(C)C)cc1NC(=O)COC(=O)/C=C/c1ccc2ccccc2n1,n,n,n,76
COc1cc(OC)c(NC(=O)c2ccc(F)cc2)cc1Cl,n,n,n,n
Cc1ccc(-c2cc(C(=O)N/N=C/C(Br)=C/c3ccccc3)n[nH]2)o1,n,n,n,121
SMILES,HSF1 inh,AHR activator,FXN GAA850 act,HSF-1 act
CCN(CC)C(=O)CSc1nc2ncc(Br)cc2[nH]1,n,63,n,n
O=C(CN1C(=O)c2ccccc2S1(=O)=O)N1CCOCC1,n,n,n,n
OCCCNc1cc(-c2ccnc(Nc3cccc(Cl)c3)n2)ccn1,-58.3,n,n,n
O=C(c1ccc(Cl)cc1)N1CCCC(C(=O)N2CCc3ccccc3C2)C1 (configuration not stated),n,n,n,n
Nc1ccccc1SCc1csc(-c2ccc(Cl)cc2)n1,n,n,n,n
CCN1CCSc2ccc(C(=O)NCc3cccc(Br)c3)cc21,n,n,n,121
CCn1cnc2c(Nc3cccc(Cl)c3)nc(C#N)nc21,x,n,n,x
O=C(NCCCn1ccnc1)c1cc2ccccc2oc1=O,n,n,n,n
Cc1cc(C)nc(NC(=S)Nc2ccccc2)n1,n,n,n,51
CCOc1[nH]n(-c2ccc(Cl)cc2)c(=O)c1C=NCc1cccnc1,n,56,n,n
COc1cccc(C(=O)N/N=C/C(Br)=C/c2ccccc2)c1,n,n,n,56
CC(=O)Nc1cc2nc(C)n(Cc3ccc([N+](=O)[O-])cc3)c2nc1C,n,n,n,n
Cc1cc(C)c2cc(C(=O)N3CCc4ccccc4C3)[nH]c2c1,n,55,n,n
Cc1cc2c(cc1C)CN(c1ccccc1)C2,n,n,n,56
Cc1ccc(C(O)C(=O)c2ccco2)cc1 (configuration not stated),n,n,n,n
CC1C2C(C)N(C)C(=O)N(C)C2N(C)C(=O)N1C (configuration not stated),n,n,n,n
O=C(Nc1ccccc1Cl)c1cc(C2CCCCN2C(=O)C2CCCCC2)on1 (configuration not stated),x,x,n,x
c1cncc(-c2nc(NCc3ccc4c(c3)OCO4)c3ccccc3n2)c1,n,64,n,n
Cc1ccc2nc(NC(=S)NC(=O)c3ccc(OC(C)C)cc3)sc2c1,n,n,n,n
Cc1cc(C)n(CC(O)COc2ccc(Cl)cc2)n1 (configuration not stated),n,n,n,50
Cc1ccc(NC(=O)c2ccc(Nc3c([N+](=O)[O-])cc([N+](=O)[O-])cc3[N+](=O)[O-])cc2)cc1,-70.8,n,n,n
COc1ccccc1NS(=O)(=O)c1ccc2oc(SC(C)C(=O)N3CCNC3=O)nc2c1 (configuration not stated),x,n,n,x
COc1cccc(/C=C/C(=O)Nc2cc(S(=O)(=O)N3CCOCC3)ccc2OC)c1,x,x,n,x
COc1ccc(NC(=S)N(CCc2c(C)[nH]c3ccc(C)cc23)Cc2cccs2)cc1,n,64.5,n,n
Cc1cc(C)c2cc(C(=O)N(C)C3CCN(C)CC3)[nH]c2c1,n,n,n,55
SMILES,HSF1 inh,AHR activator,FXN GAA850 act,HSF-1 act
COC(=O)c1ccc(C(=O)OC)c(NC(=O)COc2ccccc2OC)c1,n,n,n,n
COc1cc(-c2nc(CN3CCN(CC(C)C)C(=O)[C@@H]3C)c(C)o2)ccc1F,n,n,n,n
Fc1ccc(OCc2nn3cnnc3s2)cc1,n,n,n,n
Cc1ccc(/C=N/NC(=O)c2cccc(S(=O)(=O)Nc3ccccc3Cl)c2)o1,n,n,n,66
Cn1c(CCN2CCN(c3ccc(F)cc3)CC2)nc2cc(NC(=O)c3ccco3)ccc21,n,n,n,n
CCOc1ccccc1N1C(=O)CN(Cc2ccc(OC)c(OC)c2)C1=S,n,n,n,n
O=C(N=Nc1c(O)[nH]c2ccccc12)c1ccc(CN2CCOCC2)cc1,n,n,n,n
COc1ccc(-c2cc3ccc(O)cc3oc2=O)cc1OC,n,n,n,n
CN(CC(=O)NCCc1ccc(S(N)(=O)=O)cc1)c1ccccc1,n,n,n,n
O=S(=O)(NCC(c1cccnc1)N1CCN(c2ccc(F)cc2)CC1)c1ccccc1 (configuration not stated),n,n,n,n
O=C(NNc1ncnc2c1cnn2-c1cccc(Cl)c1)c1ccco1,n,n,n,64.0
FC(F)(F)c1ccccc1-c1nc(-c2ccncc2)no1,n,n,n,n
COC(=O)c1c(C)[nH]c(O)c1C=Nc1ccc(Oc2ccccc2)cc1,n,n,n,n
Cc1ccccc1/C=N/Nc1nc2ccccc2[nH]1,n,65,n,229
Cc1cccc(NS(=O)(=O)c2ccc(C)c(NS(=O)(=O)c3cccs3)c2)c1,x,x,n,x

# Screening data: PubChem BioAssay, several laboratories
